In the library only some 3.1% were active in any assay of this set; here they are far more common.
EWS-Fli block = EWS/Fli transcriptional activity inhibition | inhibition, % at 12.6 µM | actives 0.67% (n = 350,000) | A673 NR0B1-luciferase reporter, viability-normalised;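 active means mean inhibition of at least 50% after viability correction, with every replicate also passing that limit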;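 further: firefly luciferase signal divided by Alamar Blue viability fluorescence both relative to DMSO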
HIV Env fusion = blocks HIV Env-driven cell-cell fusion. HeLa-JRFL Env/CEM21 cell fusion, luciferase. inhibition, % at 12.3 µM. actives 1.1% (n = 360,000);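 active means mean replicate inhibition score of at least 50 and every replicate individually at or above 50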
PAX8 reporter = inhibitors of PAX8 transcriptional activity in RMG-I cells. RMG-I TPO-luciferase reporter, SteadyGlo, 24 h. AID 652154. inhibition, % at 12.6 µM. actives 1.2% (n = 360,000);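 active means mean replicate inhibition at least 60% with every replicate also reaching 60%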;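 further: luciferase light reporting Pax8 driven TPO promoter activity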
miR122 inh = blocks miR-122 activity in Huh7 sensor cells; Huh7 miR-122 Renilla luciferase sensor, 48 h; neutral wells = 0, positive control = 100; activation (reporter increase), % at 12.5 µM; actives 0.3% (n = 340,000); AID 602342;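 active means mean replicate activation score at least 90 and every replicate individually at or above 90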;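 further: higher luciferase means less miR-122 activity so hits act as miR-122 inhibitors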
GSIS activator = GLuc luminescence reporter in INS-1E cells, primary screen for activators of glucose-dependent secretion of insulin. INS-1E GLuc reporter insulin secretion, 2-3 h. actives 0.61% (n = 370,000). activation, % at 16.6 µM;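 active means lowest replicate activation of at least 40%, so every replicate reaches that level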
Statin myotox sup = protects C2C12 myotubes from simvastatin toxicity | ATP luminescence, 48 h; scaled: DMSO 0, geranylgeraniol control 100 | actives 0.78% (n = 330,000) | rescue of ATP level, % at 7.49 µM;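 active means mean ATP rescue above about 67%, or every replicate alone reaching that limit, limit read from the data, passing the limit was not always enough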;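 further: myotubes were challenged with 10 µM simvastatin during compound exposure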
A number is an active result; [ ] = dose if it differs, or a comment.

For Cc1ccc2cc(C#N)c(NCCNC(=O)C3CCC3)nc2c1C the results were HIV Env fusion 106.0, miR122 inh inactive and Statin myotox sup inactive.
`COCC(=O)N(C)C[C@@H]1Oc2cc(-c3cccnc3)ccc2S(=O)(=O)N([C@H](C)CO)C[C@@H]1C` gave EWS-Fli block inactive, HIV Env fusion inactive, miR122 inh inactive, GSIS activator inactive and Statin myotox sup inactive.
Screening O=C(NCC(F)(F)F)[C@@H]1c2ccccc2C(=O)N(CC23CC4CC(CC(C4)C2)C3)[C@H]1c1ccc(CO)cc1 returned EWS-Fli block inactive, HIV Env fusion 74.2[16.7 µM] and PAX8 reporter inactive.
For COc1ccc(S(=O)(=O)N(C)C[C@@H]2OCCCC[C@H](C)Oc3ccc(NC(=O)C4CCCCC4)cc3C(=O)N([C@@H](C)CO)C[C@@H]2C)cc1 the results were EWS-Fli block inactive, HIV Env fusion inactive, PAX8 reporter 65, miR122 inh inactive and GSIS activator inactive.
For CCCc1cc2c(cc1NC(=O)c1ccc(C)cc1)OCO2 the results were miR122 inh inactive and Statin myotox sup 91.
Cc1cc(C)nc(NC(N)=NCCc2c[nH]c3ccccc23)n1 was read as EWS-Fli block inactive, HIV Env fusion inactive, PAX8 reporter inactive, miR122 inh inactive, GSIS activator 44.8 and Statin myotox sup inactive.
Cn1c(=N)n(CC(=O)c2ccc(Br)s2)c2ccccc21 was read as miR122 inh inactive.
COc1ccc(S(=O)(=O)Nc2ccc3c(c2)C(=O)N([C@@H](C)CO)C[C@@H](C)[C@@H](CN(C)C(=O)Nc2ccccc2)O3)cc1 was read as EWS-Fli block inactive, HIV Env fusion inactive, PAX8 reporter inactive, miR122 inh inactive, GSIS activator inactive and Statin myotox sup inactive.
Screening N=c1n(CC(=O)c2ccc(Br)s2)c2ccccc2n1Cc1ccccc1 returned EWS-Fli block 60, HIV Env fusion inactive, PAX8 reporter inactive, miR122 inh inactive, GSIS activator inactive and Statin myotox sup inactive.
`C[C@H]1CN([C@@H](C)CO)C(=O)Cc2cc(NC(=O)Nc3ccc(F)cc3)ccc2O[C@H]1CN(C)Cc1ccc2c(c1)OCO2` gave EWS-Fli block inactive, PAX8 reporter inactive, miR122 inh inactive, GSIS activator inactive and Statin myotox sup inactive.
Screening COc1ccc(CCNc2cc(N3CCN(C(=O)c4ccccc4F)CC3)ccc2[N+](=O)[O-])cc1OC returned miR122 inh inactive and Statin myotox sup inactive.
`CC1(C)N=C(c2ccccc2)C(c2ccccc2)=N1` gave EWS-Fli block inactive, HIV Env fusion inactive, PAX8 reporter inactive, miR122 inh inactive, GSIS activator 41 and Statin myotox sup inactive.
COc1cc(OC)c2c(-c3cccc(-c4sccc4C(C)=O)c3)cc(=O)oc2c1 was read as EWS-Fli block 56, HIV Env fusion inactive, PAX8 reporter 84, miR122 inh inactive, GSIS activator inactive and Statin myotox sup inactive.
Screening COc1ccc2nc3ccccc3nc2c1NC(=O)c1ccc(Br)cc1 returned EWS-Fli block inactive, HIV Env fusion inactive, PAX8 reporter inactive, miR122 inh inactive and GSIS activator inactive.
`CC(=O)N(C)C[C@H]1Oc2c(cccc2N(C)C)C(=O)N(C)C[C@H]1C` gave GSIS activator inactive.
For O=C(Nc1ccccc1F)N[C@@H]1CC[C@@H](CCNS(=O)(=O)c2ccccc2)O[C@H]1CO the results were EWS-Fli block inactive, HIV Env fusion inactive, PAX8 reporter inactive, GSIS activator inactive and Statin myotox sup inactive.
COc1ccc(S(=O)(=O)Nc2ccc3c(c2)CC(=O)N([C@H](C)CO)C[C@H](C)[C@H](CN(C)C(=O)Nc2cccc4ccccc24)O3)cc1 was read as EWS-Fli block inactive, HIV Env fusion inactive, PAX8 reporter inactive, miR122 inh inactive, GSIS activator inactive and Statin myotox sup inactive.
Screening COc1ccc(S(=O)(=O)Nc2cccc3c2O[C@H](CN(C)Cc2ccc(Cl)c(Cl)c2)[C@@H](C)CN([C@@H](C)CO)C3=O)cc1 returned EWS-Fli block inactive, HIV Env fusion inactive, miR122 inh inactive and GSIS activator inactive.
For Cc1ccc(OCCN2CCN(c3ncnc4sc(C)c(C)c34)CC2)cc1 the results were HIV Env fusion 85, miR122 inh inactive and Statin myotox sup inactive.
`CC(C)NC(=O)N(C)C[C@H]1Oc2ccc(NC(=O)Nc3ccccc3)cc2CC(=O)N([C@H](C)CO)C[C@@H]1C` gave EWS-Fli block inactive, PAX8 reporter inactive, miR122 inh inactive, GSIS activator inactive and Statin myotox sup inactive.
`COCC(=O)N(C)C[C@H]1Oc2cc(C#CCC3CCCC3)ccc2S(=O)(=O)N([C@H](C)CO)C[C@H]1C` gave EWS-Fli block inactive, HIV Env fusion inactive, PAX8 reporter 69, GSIS activator inactive and Statin myotox sup inactive.
For O=S(=O)(NCc1ccccc1)c1ccc(S(=O)(=O)N(Cc2cccs2)CC2CCCO2)cc1 (configuration not stated) the results were HIV Env fusion 61, miR122 inh inactive, GSIS activator inactive and Statin myotox sup inactive.
`CS(=O)(=O)N1CC(=O)N2[C@H](CO)[C@H](c3ccc(C#Cc4cccc(F)c4)cc3)[C@@H]2C1` gave GSIS activator inactive.
Screening Cc1ccc(NC(=S)NCc2ccc(F)cc2)cc1 returned EWS-Fli block inactive, HIV Env fusion inactive, PAX8 reporter inactive, miR122 inh 106, GSIS activator inactive and Statin myotox sup inactive.
`C[C@H](CO)N1C[C@H](C)[C@H](CN(C)Cc2ccncc2)OCCCC[C@H](C)Oc2ccc(NC(=O)Nc3ccc(C(F)(F)F)cc3)cc2C1=O` gave EWS-Fli block inactive, HIV Env fusion inactive, PAX8 reporter 70.7, miR122 inh inactive and GSIS activator inactive.
For O=S(=O)(NCCOc1ccccc1Cl)c1ccc2oc3ccccc3c2c1 the results were HIV Env fusion inactive, PAX8 reporter inactive, miR122 inh inactive and Statin myotox sup inactive.
For Cc1noc(C)c1CSc1nc2sc(C)c(C)c2c(=O)n1-c1ccccc1 the results were miR122 inh inactive and Statin myotox sup inactive.
For COc1ccc(N(Cc2cc(=O)[nH]c3ccccc23)C(=O)CCl)cc1 the results were EWS-Fli block 65.8, HIV Env fusion inactive, PAX8 reporter inactive, miR122 inh inactive, GSIS activator inactive and Statin myotox sup inactive.
For Cn1c(=O)[nH]c(=O)c2c1nc(NC1CCCC1)n2Cc1ccccc1 the results were EWS-Fli block inactive, HIV Env fusion inactive, PAX8 reporter inactive, miR122 inh inactive, GSIS activator 46 and Statin myotox sup inactive.
Screening CCOC(=O)N1CCN(S(=O)(=O)c2ccc(C(=O)NNc3nc4c(C)cc(C)cc4s3)cc2)CC1 returned EWS-Fli block inactive, HIV Env fusion inactive, PAX8 reporter inactive, miR122 inh inactive and Statin myotox sup inactive.
Screening C[C@H](CO)N1C[C@H](C)[C@H](CN(C)CC2CCCCC2)Oc2c(NC(=O)NC3CCCCC3)cccc2C1=O returned EWS-Fli block inactive, HIV Env fusion inactive, miR122 inh inactive, GSIS activator inactive and Statin myotox sup inactive.
CCCc1nc2oc3c(NCC(C)O)ncnc3c2c2c1CCCC2 (configuration not stated) was read as EWS-Fli block inactive, HIV Env fusion inactive, PAX8 reporter inactive, miR122 inh inactive and GSIS activator inactive.
